Assay outcomes (PubChem BioAssay)
Bfl-1 A1 inh: inhibitors of the anti-apoptotic protein A1, read as caspase activation; MEF A1-2A-BIM cells, Caspase-Glo 3/7 luminescence, 3 h; percent of clofoctol response, vehicle zero; caspase activation, % (concentration not given with the values); 0.066% of 330,000 active; AID 2462;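 active = over half of replicate activation scores above 10%, or exactly half above 10 with the replicate mean above 10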
Mot1-301 SUMO: inhibitors of SUMOylation pathway: yeast Mot1-301 growth rescue. AID 2716. S. cerevisiae Mot1-301 growth rescue, ATP luminescence, 38.5C; percent above DMSO median, 100 means doubled. growth rescue, % at 18.8 µM. 1% of 320,000 active;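 active = every valid replicate shows activation above 250% relative to neutral control wells; inactive = the rest, any valid replicate at or below 250%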;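 also: OY570 slx delta 5 strain wells were the positive control but not used for scaling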
CHT block: inhibitors of human choline transporter CHT. Q9GZV3. CHT-expressing cells, membrane potential dye, choline response; stronger effect = lower value. 0.86% of 310,000 active. B-score at 10 µM;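 active = B-score over 3 SD under the library average, and starting fluorescence ratio not unusually high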;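 also: choline stimulus applied at its EC90 after an EC20 pre-addition; B-score computed on integrated fluorescence ratio after choline addition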
Target sequence (Q9GZV3 whole entry, looked up): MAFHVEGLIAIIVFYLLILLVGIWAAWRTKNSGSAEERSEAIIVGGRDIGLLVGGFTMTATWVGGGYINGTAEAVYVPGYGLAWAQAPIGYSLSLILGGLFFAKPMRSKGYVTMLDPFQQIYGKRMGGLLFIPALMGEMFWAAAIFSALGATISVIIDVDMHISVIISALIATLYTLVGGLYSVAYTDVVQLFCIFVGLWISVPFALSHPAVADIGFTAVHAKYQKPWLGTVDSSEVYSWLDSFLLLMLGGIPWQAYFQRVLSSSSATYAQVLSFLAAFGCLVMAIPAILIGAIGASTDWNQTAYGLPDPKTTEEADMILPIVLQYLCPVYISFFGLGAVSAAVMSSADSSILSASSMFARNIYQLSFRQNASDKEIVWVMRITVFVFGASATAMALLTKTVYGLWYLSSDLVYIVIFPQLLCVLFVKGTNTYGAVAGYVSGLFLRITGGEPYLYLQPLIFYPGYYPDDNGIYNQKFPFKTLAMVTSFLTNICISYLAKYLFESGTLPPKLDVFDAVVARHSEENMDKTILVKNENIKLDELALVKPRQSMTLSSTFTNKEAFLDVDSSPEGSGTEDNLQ
NLRP3 yeast inh: inhibitors of NALP3 inflammasome in yeast; Yeast reconstituted NLRP3/ASC/caspase-1, beta-gal luminescence, 24 h; inhibition, % at 10 µM; 0.39% of 330,000 active; AID 2825;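 active = inhibition of 50% or more; inactive = inhibition below 50%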;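 also: plate controls were induced DMSO wells for no effect and uninduced yeast grown without galactose for full effect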
NALP1 inh: blocks the NALP1 inflammasome reconstituted in yeast. S. cerevisiae NALP1/ASC/caspase-1 growth, X-gal OD620, 72 h. inhibition, % at 10 µM. 0.61% of 280,000 active. AID 2071; in the data active = inhibition mostly above about 24%, no sharp cut-off; inactive = mostly below about 32%
CHT PAM: human CHT allosteric activation; Q9GZV3; CHT-expressing cells, membrane potential dye, choline EC20; stronger effect = higher value; LV-AA mutant CHT in HEK293 cells; B-score at 10 µM; 0.49% of 310,000 active; AID 488977;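 active = initial fluorescence not abnormally high and integrated response B-score, plate-corrected, over 3 SD above library mean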
CHT block conf: confirmation of human choline transporter CHT inhibitors | shares compounds with CHT block | CHT-expressing cells, choline membrane potential dye; LV-to-AA substituted CHT, HEK293 cells | CHT activity remaining % of control (stronger effect = lower value), % at 10 µM | 70% of 2,400 active | AID 493221;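 active = choline transporter activity left, mean of duplicates at 10 µM, below buffer-only control mean minus 3 SD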;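 also: depolarization triggered by choline at its EC90 following an EC20 pre-addition; 0% = hemicholinium-3 full block and 100% = buffer-only control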
HEK293 MPD ctr: activity in parental HEK293 cells lacking CHT. shares compounds with CHT block. 4% of 2,400 active. membrane potential ratio readout (active if shifted either direction beyond buffer ±3SD; no single direction) at 10 µM. membrane potential dye, choline response; active = decrease or increase beyond buffer ±3SD;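 also: parental cells lack the transporter so any hit is non-specific; ratio is peak minus trough fluorescence over baseline after EC90 choline challenge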
Starred values were filed as active, the others as inactive; i = inactive; · = no result given. An excerpt weighted towards active compounds, which were near 3% of everything screened.

SMILES | Bfl-1 A1 inh | Mot1-301 SUMO | CHT block | NLRP3 yeast inh | NALP1 inh | CHT PAM | CHT block conf | HEK293 MPD ctr
Cc1ccccc1OCCC(=O)OCC(=O)c1c(N)n(CC(C)C)c(=O)n(C)c1=O | 0 | -11 | -6.6* | 8 | 1 | i | 58%* | i
Cc1ccccc1S(=O)(=O)N1[C@@H](c2ccc(Cl)cc2)C(C(=O)O)=CC[C@H]1c1ccc(Cl)cc1 | 1 | 112 | · | 17 | · | · | · | ·
O=C(NC1CCCCCC1)c1c(O)c2cccc3c2n(c1=O)CCC3 | · | · | · | · | -14 | · | · | ·
CN(C)c1ccc(C(C[N+](=O)[O-])c2c(N)n(C)c(=O)n(C)c2=O)c(F)c1C#N (configuration not stated) | 0 | 78 | i | 24 | 26 | i | · | ·
CN(Cc1ccccc1)C(=O)COC(=O)c1cc(NS(=O)(=O)c2cccs2)ccc1O | 0 | 25 | -5.8* | 4 | 1 | i | i | i
O=C(Nc1ccccc1C(=O)NCCCn1ccnc1)c1ccccc1 | -1 | -7 | -10* | 10 | 2 | i | 13%* | i
Cc1c(C(=O)OCCOc2ccccc2)[nH]c2c1C(=O)CCC2 | -1 | -1 | i | 7 | 37 | i | · | ·
Cc1ccc(NC(=O)c2ccccc2NS(=O)(=O)c2ccc(Cl)s2)cc1S(=O)(=O)N1CCOCC1 | 0 | 304 | -11* | 5 | 36 | i | 40%* | i
CCn1c(SCc2ccccc2)nnc1-c1ccc(S(=O)(=O)N2CCCCC2)cc1 | 0 | 97 | -5.9* | 0 | 15 | i | i | i
O=C(NC1CCCCC1)c1ccc(OC2CCN(Cc3ccccn3)CC2)cc1 | 0 | 66 | -13* | 17 | 1 | i | -6.3%* | i
C[N+](C)(C)CCCNC(=O)c1ccc(/C=N/O)nc1 | 1 | -9 | i | -15 | 17 | i | · | ·
CCC(Sc1nc2ccncc2[nH]1)C(=O)Nc1cc(Cl)ccc1C (configuration not stated) | 1 | -6 | -5.9* | 4 | 9 | i | i | i
COCCn1c(CN2CCN(c3cccc(Cl)c3)CC2)nc2c1c(=O)n(C)c(=O)n2C | -1 | -3 | -7.3* | 20 | 11 | i | -5.6%* | i
Cc1cccc(OCC(O)Cn2c(=N)n(Cc3ccccc3)c3ccccc32)c1 (configuration not stated) | 1 | -10 | -12* | 10 | 24 | i | 57%* | i
O=C(Nc1ccc(OC(F)F)cc1)c1cc(S(=O)(=O)N2CCOCC2)ccc1F | 1 | 2 | i | 13 | 4 | i | · | ·
OC1CCCN(c2c3c(nc4cc(-c5cccc(F)c5)nn24)CCCC3)C1 (configuration not stated) | 0 | 4 | -5.2* | 2 | 7 | i | i | i
COc1ccccc1C(=O)NC(C)c1cccc2ccccc12 (configuration not stated) | 0 | 1 | -5.7* | 17 | -16 | i | 54%* | i
O=C(COC(=O)C1CCN(c2ccc(C(F)(F)F)cn2)CC1)NCc1ccccc1 | 1 | 6 | · | 2 | · | · | · | ·
COc1ccc(C(CNC(=O)CSc2ccccc2F)N2CCOCC2)cc1 (configuration not stated) | 0 | 1 | i | 12 | · | i | · | ·
CCn1cc(C(=O)NCc2ccc3c(c2)OCO3)c(=O)c2ccc(C)nc21 | · | · | · | · | -5 | · | · | ·
O=C(c1ccccc1Cl)N(Cc1ccc(Br)cc1)N1C(=O)CCCC1=O | 0 | 11 | i | -12 | 5 | i | · | ·
Cc1cc(SCC(=O)Nc2cccc(S(=O)(=O)NC3=NCCCCC3)c2)c(C)cc1Br | 0 | 15 | -5* | -5 | 27 | i | i | i
CC(C)(C)NS(=O)(=O)c1cc(C(=O)Nc2sccc2C#N)ccc1Cl | 0 | 108 | -5.3* | 0 | 33 | i | i | i
COc1ccccc1NC(=O)c1cccc2c(Br)cccc12 | -1 | 20 | i | 26 | 7 | i | · | ·
Cc1cccc(C(=O)OCC(=O)N2CC(=O)Nc3ccccc32)c1C | 0 | 3 | · | 5 | · | · | · | ·
SMILES | Bfl-1 A1 inh | Mot1-301 SUMO | CHT block | NLRP3 yeast inh | NALP1 inh | CHT PAM | CHT block conf | HEK293 MPD ctr
COc1ccc(NC(=O)CS(=O)CC(=O)N2CCN(C3CCCC3)CC2)cc1 (configuration not stated) | 0 | 8 | i | 15 | 27 | i | · | ·
COc1ccc(-n2c(SCC(=O)NCC3CCCO3)nc3ccccc32)cc1 (configuration not stated) | 0 | 0 | -5.5* | 10 | 10 | i | i | i
S=C(Cc1cccnc1)N1CCOCC1 | 0 | -11 | i | 11 | 14 | i | · | ·
c1cc(Nc2ncnc3sccc23)cc(-c2nnc3n2CCCCC3)c1 | 0 | 5 | -6* | 13 | -8 | i | 57%* | i
CSC1=NS(=O)(=O)c2c(C)nn(C)c2S1 | 0 | -9 | -8* | 17 | -1 | i | 29%* | i
CCCCCc1ccc(OCCCC[n+]2ccccc2)c(CCCCC)c1 | 0 | 88 | i | 15 | 8 | i | · | ·
Cn1cc(Br)c(C(=O)Nc2c(F)c(F)c(F)c(F)c2F)n1 | 0 | 3 | i | -1 | 27 | i | · | ·
O=C(COC(=O)COc1cccc(C(F)(F)F)c1)NC(=O)NC1CCCCC1 | 1 | -2 | i | -1 | · | i | · | ·
CC(=O)N/N=C/c1cc(C)n(-c2ccc(Br)cc2)c1C | 0 | -12 | i | -1 | 28 | i | · | ·
O=C(C[n+]1cc(-c2ccc(Cl)cc2)n2c1CCC2)N1c2ccccc2Sc2ccccc21 | 0 | 12 | i | -10 | -3 | i | · | ·
COc1ccc(C(=O)C2CCCN(C(=O)C3=CCCC3)C2)c(C)c1 (configuration not stated) | 1 | -11 | -5* | 8 | -2 | i | 35%* | i
CCCCn1c(SCC(=O)c2c(N)n(C3CC3)c(=O)[nH]c2=O)nc2cc(S(N)(=O)=O)ccc21 | · | · | · | 15 | · | · | · | ·
CN1CCN(CCOCCOc2ccc(Br)cc2Cl)CC1 | 0 | -10 | -6.7* | 18 | 26 | i | 56%* | i
C[C@H]1[C@H](C)CC[C@]2(C(=O)O)CC[C@]3(C)C(=CC[C@@H]4[C@@]5(C)CC[C@H](O)C(C)(C)[C@@H]5CC[C@]43C)[C@H]12 | 1 | 17 | i | -1 | 11 | i | · | ·
c1ccc(NCc2nc3ccccc3n2CCOc2ccccc2)cc1 | -4 | 13 | i | 20 | 17 | i | · | ·
CSc1ccccc1OCc1cc(C(=O)N(C)CC2COCCO2)no1 (configuration not stated) | -1 | -22 | i | -1 | 12 | i | · | ·
